Consider 23 molecules from PubChem BioAssay AID485346 (Sanford-Burnham Center for Chemical Genomics, 2010).

The campaign covered roughly 330,000 compounds. About 10,000 (3%) were called active. The list comes from a sample in which actives are over-represented; it also holds similar structures and randomly drawn compounds. Unmarked numbers belong to inactive results.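 How the source made its calls: active means inhibition of at least 50% at 8 µM in the primary screen; inactive means the rest.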

For orientation: inhibition means the relative decrease from the control value, in per cent.

This assay deals with Protein Mdm4 (Homo sapiens) + E3 ubiquitin-protein ligase Mdm2 (Homo sapiens) (UniProt O15151+Q00987). The assay can be described thus: disruptors of Mdm2/MdmX RING complex – cell-based, luminescence, split luciferase, SaOS-2, uHTS, primary screen (AID 485346). As to conditions: SaOS-2 split-luciferase Mdm2/MdmX complementation, at 8 µM, active compounds read high.
Chain of Protein Mdm4 (Homo sapiens) + E3 ubiquitin-protein ligase Mdm2 (Homo sapiens) (O15151 whole entry, looked up): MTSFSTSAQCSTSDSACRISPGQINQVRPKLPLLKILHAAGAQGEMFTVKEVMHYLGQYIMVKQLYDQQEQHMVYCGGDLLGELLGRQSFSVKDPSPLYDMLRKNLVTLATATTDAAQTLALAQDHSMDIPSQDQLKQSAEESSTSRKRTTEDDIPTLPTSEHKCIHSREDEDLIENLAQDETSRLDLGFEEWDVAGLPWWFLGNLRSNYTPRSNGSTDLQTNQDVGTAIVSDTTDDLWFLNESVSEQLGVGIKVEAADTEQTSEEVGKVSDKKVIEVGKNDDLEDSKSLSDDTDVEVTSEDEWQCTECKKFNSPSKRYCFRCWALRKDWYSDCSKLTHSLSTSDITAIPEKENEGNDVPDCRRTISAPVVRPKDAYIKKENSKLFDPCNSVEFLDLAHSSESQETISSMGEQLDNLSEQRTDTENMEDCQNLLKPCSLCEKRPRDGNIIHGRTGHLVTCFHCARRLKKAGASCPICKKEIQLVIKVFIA
Chain of Protein Mdm4 (Homo sapiens) + E3 ubiquitin-protein ligase Mdm2 (Homo sapiens) (Q00987 whole entry, looked up): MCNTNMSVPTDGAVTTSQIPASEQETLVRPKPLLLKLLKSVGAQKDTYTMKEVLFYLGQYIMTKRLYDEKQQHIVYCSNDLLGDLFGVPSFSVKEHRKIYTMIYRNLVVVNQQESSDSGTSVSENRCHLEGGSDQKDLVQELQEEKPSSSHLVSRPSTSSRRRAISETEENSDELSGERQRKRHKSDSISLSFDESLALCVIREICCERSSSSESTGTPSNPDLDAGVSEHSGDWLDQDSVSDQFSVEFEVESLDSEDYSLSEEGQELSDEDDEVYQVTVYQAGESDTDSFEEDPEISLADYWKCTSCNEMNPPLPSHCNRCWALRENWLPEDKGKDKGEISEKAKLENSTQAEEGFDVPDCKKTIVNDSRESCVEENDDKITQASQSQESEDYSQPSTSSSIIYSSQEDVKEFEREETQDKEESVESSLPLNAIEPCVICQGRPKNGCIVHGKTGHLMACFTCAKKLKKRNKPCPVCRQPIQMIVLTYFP
In the case of `Cc1ccc(-n2c(=O)cc(N3CCN(Cc4ccccc4)CC3)[nH]c2=O)cc1`, the inhibition was 27.6%.

Take `CN(C)c1ccc(/C=C/C(=O)c2ccc(O)cc2)cc1[N+](=O)[O-]`: the inhibition was 11.6%.

For `CC(C)c1ccc(NC(=O)COC(=O)c2ccc(CN3CCCC3=O)cc2)cc1`, the inhibition is 8.45%.

Consider `CC(C)n1cnc2c(NCc3ccccc3)cc(N[C@@H](CO)Cc3ccccc3)cc21`, for which the inhibition is 93.5% (active).

For the molecule `CC(C)c1ccc(-c2noc(C3CCCN(S(C)(=O)=O)C3)n2)cc1` (stereo not drawn), the inhibition was 2.01%.

Consider `COC(=O)c1ccc(NC(=O)c2cc(Cl)ccc2OC)cc1`, for which the inhibition was 92.4% (active).

Take `COc1ccc(NC(=O)/C(Cl)=C(/Cl)S(=O)Cc2ccc(C)cc2)cn1` (stereo not drawn): the inhibition is 91.5% (active).

`COc1ccccc1CCNC(=O)C1CCN(C(=O)/C=C/c2ccccc2)CC1`: the inhibition was -2.9%.

`CCCOc1ccccc1C1CC(=O)Nc2cc3c(cc21)OCO3` (stereo not drawn): the inhibition is 56% (active).

In the case of `CCc1noc(C)c1C(=O)Nc1nc2ccc(OC)cc2s1`, the inhibition is 0.6%.

As for `Cc1ccc(CNC(=O)C2CCN(S(=O)(=O)c3ccc4nc5c(c(C(=O)O)c4c3)CC(C)CC5)CC2)cc1` (stereo not drawn), the inhibition is 6.94%.

Regarding `CC(=O)NC12CC3CC(C1)CC(C(=O)N1CCN(S(=O)(=O)c4cccs4)CC1)(C3)C2`, the inhibition was 14.8%.

On to `CC(Sc1nnc(-c2ccccc2F)n1C1CC1)C(N)=O` (stereo not drawn), for which the inhibition was 2.33%.

With `CC(C)CCN1C(=O)c2ccc(C(=O)Nc3cccc(S(N)(=O)=O)c3)cc2C1=O`, the inhibition was 7.02%.

As to `CCCOc1ccc(C2=CSC3=NCCN23)cc1Cl`, the inhibition was 28.9%.

Take `CC(=O)Nc1ccc(C(=O)/C=C/c2ccc[nH]2)cc1`: the inhibition is 1.87%.

In the case of `O=C(O)CS/C(=C\c1ccc(F)cc1)c1nc2ccccc2s1`, the inhibition was 21.7%.

In the case of `CCSC1=NCCN1S(=O)(=O)c1ccc(F)cc1`, the inhibition was -0.662%.

For the molecule `CN[C@H](C(=O)NC[C@H]1O[C@@H](n2cnc3c(N)ncnc32)[C@H](O)[C@@H]1O)[C@@H](C)OCc1ccccc1`, the inhibition was 16.8%.

On to `COc1cc(/C=N/NC(=O)Cc2ccccc2)cc(OC)c1OC`, for which the inhibition was 4.45%.

Turning to `Cc1nc(NC(=O)c2cccc(Cl)c2)sc1-c1csc(Nc2cccc(Cl)c2)n1`, the inhibition was -2.75%.

On to `COC(=O)c1ccccc1NC(=O)CSc1nnnn1C`, for which the inhibition is -3.43%.

With `Cc1ccc(NS(=O)(=O)c2ccc3c(c2)n(C)c(=O)c(=O)n3C)c(C)c1`, the inhibition is -12.6%.
